Screens: PubChem BioAssay, National Center for Advancing Translational Sciences (NCATS)
aSyn rescue: inhibitors of alpha-synuclein toxicity in yeast | Potency, µM (top dose mostly 46.1 µM), for the others: top-dose growth rescue (activation), hits mostly activators | Yeast expressing alpha-synuclein, growth rescue, BacTiter-Glo, 24 h | AID 652106 | 370,000 compounds, 0.14% hits; also: % of control where 0% means no effect; nearly all actives have a fitted effect of over 65% in size
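Rescue of yeast growth: cells expressing toxic alpha-synuclein, induced in galactose at OD600 0.02, incubated with compound 24 h at 30 C. ATP luminescence quantified growth; inhibitors of toxicity appear as activators.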
TDP43 rescue: rescues yeast growth from TDP-43 toxicity; TDP-43 expressing yeast growth rescue, BacTiter-Glo, 24 h; 410,000 compounds, 1.8% hits; Potency, µM (top dose mostly 46.1 µM), inactives show top-dose growth rescue (activation), usual class: activators; AID 652104; also: % of control where 0% means no effect; nearly all actives have a fitted effect of over 50% in size
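Galactose-induced TDP-43 yeast, OD600=0.02, compound pinned; 24 hr, 30 deg C; BacTiter-Glo luminescence for growth. Inhibitors of TDP-43 toxicity read as activators.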
Abeta rescue: compounds reversing amyloid beta toxicity in yeast; yeast expressing A-beta42, growth rescue, OD600, 48 h; response scale: 0% DMSO, 100% iron-clioquinol control; Potency, µM (highest dose often 46.1 µM), usual class: activators; 410,000 compounds, 0.063% hits; AID 1347071; also: nearly all actives have a fitted effect of over 55% in size
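Growth rescue measured by 600 nm absorbance after 48 h yeast culture at 30 C with compound. Values normalized between DMSO and an equimolar ferric chloride plus clioquinol control.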
FUS suppressor: suppressors of FUS proteinopathy in yeast; S. cerevisiae FUS-expressing, growth rescue, OD600, 24 h; 390,000 compounds, 0.24% hits; Potency, µM (doses to about 76.6 µM), actives largely listed as activators;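 also: plate controls were DMSO vehicle for no effect and reference control for full effect; nearly all actives have a fitted effect of over 55% in size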
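FUS-expressing yeast, raffinose-pregrown, induced in 2% galactose minimal medium at OD 0.005; compounds in a dilution series, 24hr at 30C. Growth restoration read as absorbance at 600 nm. CP55940 positive control, DMSO negative.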
Numbers without * were called inactive; i = inactive; ? = inconclusive; . = no result shown; ! = not confirmed by another sample; [ ] = remark or other dose. Compounds with a hit are over-represented: about 2.1% of the library has one in this group of screens. Calls follow the shape of the dose curve; as a rule, active = well fitted curve in the direction sought with a large enough effect; inconclusive = small, poorly fitted or top-dose-only effect, or another doubt; inactive = no such curve, though single readings can be large; an effect the other way counts as inactive or inconclusive. Potency is read from the fitted curve at half-maximal effect.

SMILES	aSyn rescue	TDP43 rescue	Abeta rescue	FUS suppressor
CCN(CC)C(=O)[C@H]1CC(CC(=O)NCC23CC4CC(CC(C4)C2)C3)C(=O)N2CCc3c([nH]c4ccccc34)[C@]12C (stereo partly specified)	?	28µM*	i	i
O=C(COc1ccc(Br)cc1)N(Cc1nnc(-c2ccccc2Cl)o1)C1CC1	?	20µM*	i	?
O=C(N/N=C/c1cccc(Oc2ccccc2)c1)c1ccncc1	17%	13µM*	i	i
Cc1c(Cl)cccc1NC(=S)NC1CCCC1	-5%	20µM*	?	i
O=C(Nc1nccs1)c1ccc(-c2ccc(F)c(Cl)c2)o1	-10%	13µM*	i	i
Cc1ccc(NC(=O)CCn2nc(C)cc2C)cc1	0%	5%	i	i
Cc1ccccc1OCC(=O)NCC(=O)OCc1cccc2ccccc12	3%	.	.	.
CN1CCN(C(c2ccccn2)c2cc(Cl)c3cccnc3c2O)CC1 (stereo unspecified)	?	-61%	i	i
Cc1ccc(-n2cnc3cc(C(=O)NCCC4=CCCCC4)ccc32)c(C)c1	.	25µM*	i	?
Cc1ccc(-c2nc(C(=O)NC3CCCCCC3)no2)cc1	-3%	18µM*	i	i
Cc1ccccc1CNC(=O)Nc1ccc2c(c1)N(C)C(=O)c1ccccc1S2	.	-7%	i	?
O=C1CSc2ccc(C(=O)Nc3cccc(S(=O)(=O)Nc4ccc(Br)cc4)c3)cc2N1	-7%	-14%	i	7.1µM*
CCn1c(Cc2cccs2)nnc1SCC(=O)Nc1ccc(Cl)cc1C	.	.	.	i
CCOC(=O)CC(=O)CSc1nc2c(cc1C#N)CCCCCC2	-3%	18%	i	11µM*
CCC1=Nc2cc(C(=O)O)ccc2Sc2ccccc21	11%	20µM*	i	i
O=C(CCCC(=O)OCC(Cl)=C(Cl)Cl)Nc1cccc(F)c1	6%	14µM*	i	i
O=C(Cc1cccs1)Nc1ccc(F)c(F)c1	13%	?	i	i
CC1=C(C(=O)Nc2ccc([N+](=O)[O-])cc2)C(c2cccc(C(F)(F)F)c2)NC(=S)N1c1ccccc1 (stereo unspecified)	-3%	0%	i	10µM*
COn1c(C)c(C(C)=O)c2c3no[n+]([O-])c3ccc21	8%	13%	i	i
CCC(=O)Nc1ccc(-c2nnc(SCc3ccccc3)n2C)cc1	-12%	.	.	.
O=C(Cn1c(=O)cnc2ccccc21)Nc1ccccc1N1CCOCC1	-7%	-5%	i	i
O=C(CCC(=O)N1CCN(C2c3ccccc3-c3ccccc32)CC1)Nc1nnc(C(F)(F)F)s1	.	.	.	i
O=C(CCOc1ccccc1)NO	2%	.	.	.
O=C(NC(=S)NCc1ccccc1)c1ccc2c(c1)OCO2	2%	25µM*	i	.
Cn1c(SCc2ccccc2Cl)nnc1-c1cnccn1	-1%	11µM*	i	i
SMILES	aSyn rescue	TDP43 rescue	Abeta rescue	FUS suppressor
COc1ccc2nc(-c3ccccc3)cc(C(=O)OCC(=O)N3CCCCC3)c2c1	17%	?	i	?
CCOc1ccccc1CNC(=O)c1ccc2c(c1)nc1n2CCCCC1	.	-1%	i	i
O=C(CCSCc1ccc(Cl)cc1)NCCc1ccccc1	10%	18%	i	i
CCN1C(=O)[C@H]2[C@H]3[C@H](O)[C@H](O)CC(=O)[C@@H]3CC[C@H]2C1=O	-6%	.	.	.
c1ccc(CN=C2NN=C(c3ccccc3)CS2)cc1	5%	13µM*	i	i
COc1cc(/C=C/C(=O)c2ccc(C)cc2)ccc1OCC#N	0%	20µM*	i	.
Cc1c(C(=O)NCc2ccccc2)sc2nc3n(c(=O)c12)CCCCC3	.	?	i	i
N#CCCn1cc(CNCc2cccnc2)c(-c2ccccc2)n1	-3%	.	.	.
COc1cc(C(O)c2nc(-c3ccc(N(C)C)cc3)cs2)ccc1F (stereo unspecified)	5%	3%	i	i
CCc1sc(C(=O)NCc2ccco2)cc1Br	-12%	16µM*	i	i
Cc1nc([N+](=O)[O-])c(Br)n1CC(=O)c1ccc(Br)cc1	7%	11µM*	i	i
O=C(Nc1cccc([N+](=O)[O-])c1)c1cccc(C(=O)Nc2cccc([N+](=O)[O-])c2)c1	0%	14%	i	i
C/C(=N\NC(=S)NC(C)C)c1ccccc1	-9%	23%	11µM*	i
COc1ccc(-c2oc3cc(O)c(OC)c(O)c3c(=O)c2OC)cc1	4%	0%	i	i
O=C(Oc1ccccc1/C=C\C(=O)c1cc2ccccc2o1)c1ccccc1	28%	22µM*	i	.
CC(=O)C(Cl)C(=O)Nc1ccccc1 (stereo unspecified)	-31%	3.5µM*	i	i
S=C(NCc1cccs1)Nc1ccc(Br)cc1Cl	-11%	35µM*	?	i
Cc1ccccc1CNC(=O)c1ccc2ccccc2n1	12%	16µM*	i	i
O=C(Cn1c(=O)n(Cc2nc(-c3ccccc3)no2)c(=O)c2ccccc21)Nc1cccc(C(F)(F)F)c1	.	15%	i	i
COc1ccc(CN2C(=O)NC3(CCCc4ccccc43)C2=O)cc1F (stereo unspecified)	2%	11µM*	i	i
CN(C)c1ccc(/C=C2\C(Cl)=Cc3ccccc32)cc1	-18%	.	.	.
Cc1nn(-c2ccccc2)c2sc(C(=O)O)cc12	-22%	?	i	i
COc1ccccc1NC(=O)CSC1=Nc2ccccc2C2=NC(CC(=O)NCc3ccc4c(c3)OCO4)C(=O)N12 (stereo unspecified)	.	4%	i	?
COc1cc2nc(N3CCCN(C)CC3)nc(NC3CCOCC3)c2cc1OC	-4%	.	.	.
COc1ccc(CCNC(=O)CCc2c(C)nc3cc(-c4ccccc4OC)nn3c2C)c(OC)c1	.	18µM*	i	?
SMILES	aSyn rescue	TDP43 rescue	Abeta rescue	FUS suppressor
COc1ccc(C(=O)O/N=C(\C)c2cnccn2)cc1	8%	18µM*	i	i
Nc1c(C(=O)N2CCN(c3ccccc3)CC2)nnn1Cc1ccc(Cl)cc1	.	.	.	i
COc1ccc(S(=O)(=O)Nc2cc(Cl)ccc2OC)cc1	24%	3.2µM*	i	.
COc1ccc(-c2cc(-c3ccccc3)nc(-c3ccc4c(c3)NC(=O)CO4)c2)cc1	.	13µM*	i	i
CCCCC(=O)NC(=S)NNC(=O)c1ccc(OC)cc1	6.3µM*	?	?	i
CC(C)(C)NC(=O)C(c1cccc2ccccc12)n1c(=O)c(-c2ccccc2)nc2ccccc21 (stereo unspecified)	-13%	35µM*	i	i
O=C(O)c1ccc(Cn2cnc3scc(-c4ccccc4)c3c2=O)cc1	14%	?	i	i
